# “And” between values parts separate entries of the source, which are not always exact repeats. Identical values can stand only once. The source made the active and inactive calls. Entries that show only a call come without a potency. Calls come from the whole dose curve.
# Target: Estrogen receptor (Homo sapiens) (UniProt P03372)
# Test: qHTS assay to identify small molecule agonists of the estrogen receptor alpha (ER-alpha) signaling pathway (AID 743075);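 note: HEK293 GripTite cells with ER-alpha and UAS-driven beta-lactamase reporter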
# Settings: HEK293 ER-alpha-UAS-bla, beta-lactamase FRET ratio, 18 h; series mostly up to 70.1 µM
# Potency is the fitted concentration of half-maximal effect.
# Estrogen receptor (Homo sapiens), sequence (P03372 whole entry, looked up): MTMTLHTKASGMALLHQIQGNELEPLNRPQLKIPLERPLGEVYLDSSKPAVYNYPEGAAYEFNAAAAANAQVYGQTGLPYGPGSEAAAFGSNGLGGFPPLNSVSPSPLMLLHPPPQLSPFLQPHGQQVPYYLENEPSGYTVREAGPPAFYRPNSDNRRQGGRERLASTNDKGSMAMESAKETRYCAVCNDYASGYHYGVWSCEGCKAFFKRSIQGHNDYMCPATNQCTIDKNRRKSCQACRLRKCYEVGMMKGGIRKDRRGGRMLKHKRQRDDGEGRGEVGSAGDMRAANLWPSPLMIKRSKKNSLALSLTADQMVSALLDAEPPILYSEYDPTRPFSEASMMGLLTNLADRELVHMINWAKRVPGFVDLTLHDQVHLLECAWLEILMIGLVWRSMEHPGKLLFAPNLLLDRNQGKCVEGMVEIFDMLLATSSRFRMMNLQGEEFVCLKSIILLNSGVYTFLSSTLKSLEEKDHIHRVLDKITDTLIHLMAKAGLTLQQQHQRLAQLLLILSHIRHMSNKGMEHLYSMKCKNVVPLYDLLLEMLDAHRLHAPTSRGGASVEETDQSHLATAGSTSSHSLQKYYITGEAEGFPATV
row,Compound,Potency
1,O=C1OC2(c3ccc(O)cc3Oc3cc(O)ccc32)c2ccccc21,inactive
2,O=C(O)c1cc(Cl)cc(Cl)c1,inactive
3,Oc1c(Cl)cc(Cl)cc1Sc1cc(Cl)cc(Cl)c1O,inactive
4,CCCCC(CC)COC(=O)CC(C(=O)OCC(CC)CCCC)S(=O)(=O)O (stereo not given),inactive
5,CC(=O)O[C@]1(C(C)=O)CC[C@H]2[C@@H]3C[C@H](C)C4=CC(=O)CC[C@]4(C)[C@H]3CC[C@@]21C,inactive
6,CCN(CC)C(=S)SSC(=S)N(CC)CC,inactive
7,CC(C)CCOCc1ccccc1,inactive
8,CCC[C@H](N[C@@H](C)C(=O)N1[C@H](C(=O)O)C[C@@H]2CCCC[C@@H]21)C(=O)OCC,inactive
9,Nc1ccc(O)cc1,inactive
10,C1COC(NC(C2CC2)C2CC2)=N1,inactive
11,CC[C@@H](N)CO,inactive
12,CCCOC(=O)c1cc(O)c(O)c(O)c1,9.52 µM [inconclusive] (active) and 19.4 µM [inconclusive] (active) and 61.6 µM [inconclusive] (active)
13,CC(=O)CC(=O)Nc1ccc2[nH]c(=O)[nH]c2c1,inactive
14,NC(=Nc1ccccc1)Nc1ccccc1,inactive
15,OCCN1CCNCC1,inactive
